Screen size: about 48,000 compounds; about 13,000 (27%) showed an effect of 50% or more. Some of the results follow.
Each compound was assayed on Wolbachia pipientis (assay: Anti-Wolbachia Cell-Based Screen). Conditions: 5 µM.
Format: functional
Design: scale not given: in the data most compounds retested in dose-response had high values

Row | SMILES | Percent Effect
1 | COCc1cc(CNC(=O)c2c(C)cc(C)[nH]c2=O)n[nH]1 | -6.309%
2 | O=C(NCCN1CCCCC1)c1ccn(-c2ccccc2)n1 | 106.8%
3 | CCN(CC)c1ccc(NC(=O)NCC2(C(N)=O)CCOCC2)cn1 | -0.5907%
4 | COC(=O)c1ccc(S(=O)(=O)N2CCC(Oc3cccnn3)CC2)cc1 | -19.83%
5 | Cc1cc(CN2CCc3c(CNc4ncccn4)cncc3C2)oc1C.Cl.Cl | 20.89%
6 | Cc1cnc(C(C)(C)NC(=O)NCc2ccc(C#N)cc2F)s1 | -5.008%
7 | CCOCCC(=O)NC(c1noc(C)n1)c1ccccc1F (configuration not stated) | -21.83%
8 | COc1ncccc1C(=O)Nc1ccccc1-c1ccc(=O)n(C)n1 | -13.19%
9 | CCCOc1ccc2c(c1)OCC(C(=O)NC(C)Cn1cccn1)=C2 (configuration not stated) | 18.55%
10 | O=C(c1cnc(-c2cnccn2)s1)N1CCCC1Cn1cccn1 (configuration not stated) | 93.62%
11 | COCC1(CNC(=O)Nc2cc(F)ccc2OC)CCCC1 | -0.947%
12 | CCCN(CCC)Cc1nnsc1Cl | -13.3%
13 | CO[C@H]1CN(Cc2ccccc2F)[C@@H]2CCCO[C@H]12 | 2.761%
14 | COc1ccc2cccc(CC(=O)NCc3nccc(N)n3)c2c1 | -13.23%
15 | Cc1nc(CC(=O)N2c3ccccc3OCC2C)cs1 (configuration not stated) | -16.16%
16 | CCn1cnnc1CNc1nc(C)nc2scc(CC(C)C)c12 | 122.4%
17 | CC(=O)N1CCCN(C(=O)Nc2ccccc2N2CCOC2=O)CC1 | -24.88%
18 | Cc1nc(CNc2ccc(C(=O)NCc3ccco3)cc2C)no1 | -9.034%
19 | CCOCC1CN(c2ccc(C)nn2)Cc2nn(CC)cc21.O=C(O)C(F)(F)F.O=C(O)C(F)(F)F (configuration not stated) | 10.42%
20 | CCOCCCNc1ncc(-c2onc(C)c2C)c(-c2ccco2)n1 | 100.1%
21 | O=S1(=O)C[C@@H]2[C@H](C1)N(Cc1cc(Cl)cc(Cl)c1)CCN2CCO | 13.48%

Row | SMILES | Percent Effect
22 | CS(=O)(=O)N(Cc1ccon1)c1ccc(F)cc1 | -1.74%
23 | Cc1cc(C(=O)N2CCCN(Cc3cnn(C(C)C)c3)CC2)no1 | 2.122%
24 | CCn1nc(C)c2nnn(CC(=O)Nc3c(C)cccc3C)c(=O)c21 | 15.34%
25 | CCCC(=O)NCCc1nc(N(C)C)ncc1-c1ccncc1 | 150.4%
26 | CN(c1ncccc1CNS(=O)(=O)N1CCOCC1)C1CCCCC1 | 1.985%
27 | COc1c(C2CCCN2C(=O)c2ccc3[nH]cnc3c2)c(C)nn1C (configuration not stated) | 128.2%
28 | CN(C(=O)c1ccc(-n2ncc(C#N)c2N)cc1)C1CCCC1 | 106.6%
29 | CC(=O)N1N=C(c2ccccc2)OC1C(=O)NCCC1=CCCCC1 (configuration not stated) | -1.689%
30 | CC(=O)N1CCCC(C(=O)N2CCN(c3cnn(C)c(=O)c3)CC2)C1 (configuration not stated) | -1.408%
31 | COc1ccc(C(=O)NC2CC2)c(OC2CCN(C(C)CO)CC2)c1 (configuration not stated) | -4.273%
32 | Cc1nc[nH]c1C(=O)N1CCC2(CN(C)C(=O)O2)C1 (configuration not stated) | -7.833%
33 | CCC(CC)CN1CCC2(CCC(=O)N2OCc2ccccc2F)CC1 | 5.285%
34 | CCC(CC)c1nnc(NC(=O)N2CCC(C(N)=O)CC2)s1 | -0.6648%
35 | Cc1cc(F)cc(S(=O)(=O)Nc2noc(C)n2)c1 | -6.165%
36 | Cc1ccc(C2(O)CCN(C(=O)CCn3ccc(=O)[nH]c3=O)CC2)nc1 | 97.51%
37 | Cc1nc(N2CCCC(OCc3ccccn3)C2)c2c(C)noc2n1 (configuration not stated) | 99.09%
38 | Nc1nccnc1C1CN(Cc2ccc(OCC(=O)O)cc2)CCO1 (configuration not stated) | 171.8%
39 | CC(C)c1cc(C2CCN(Cc3cc(F)cc(F)c3)CC2)[nH]n1 | 18.27%
40 | CCc1cnc(C)nc1NCCN1CCCCCC1 | -2.933%
41 | COc1ccc(NC(=O)NC(C)(C)c2noc(C)n2)cc1 | -12.65%
42 | CC(C)c1csc(C2CCCN(C(=O)Cn3ccccc3=O)C2)n1 (configuration not stated) | -10.1%

Row | SMILES | Percent Effect
43 | CSc1[nH]c(=O)c(C(=O)N2CCCC2C2CCCC2)cc1C#N (configuration not stated) | 90.55%
44 | C1CC(CN2C[C@@H]3C[C@@H](c4nnc(C5CC5)o4)O[C@@H]3C2)CCO1 | 101.2%
45 | COc1ccccc1N1CCN(C(=O)CCCS(N)(=O)=O)C(C)C1 (configuration not stated) | -9.849%
46 | Cc1nnc(CN(C)Cc2ccc(C(=O)Nc3sccc3C#N)cc2)o1 | 8.936%
47 | CC(O)CNc1c(NCc2ccco2)c(=O)c1=O (configuration not stated) | 135.5%
48 | COC(CNC(=O)c1cn(C)nn1)c1ccc(C)s1 (configuration not stated) | -8.016%
49 | CN(Cc1ccco1)Cc1cnc2n1CCN(c1ccccn1)CC2.O=C(O)C(F)(F)F.O=C(O)C(F)(F)F | 10.62%
50 | COc1ccc(C2(c3nc(-c4cnn(C)c4)no3)CCOCC2)cc1 | -8.889%
51 | CCn1cc(CN(C)S(=O)(=O)c2cc(Cl)ccc2Cl)cn1 | 2.949%
52 | Cc1ccc(CN2CC[C@H]3CO[C@H](CN(C)C)[C@H]3C2)o1 | -4.083%
53 | COCC(=O)N1CCCC2(CCN(c3ccccc3)C2=O)C1 (configuration not stated) | -10.31%
54 | CN(Cc1cnn(C)c1)C(=O)NC1CCS(=O)(=O)C1 (configuration not stated) | -13.78%
55 | CN1CC(c2cc(O)nc(NCc3ccc(Cl)cc3)n2)CC1=O (configuration not stated) | 70.24%
56 | O=c1ccc2c([nH]1)CCN(S(=O)(=O)c1ccc3c(c1)CCCC3)C2 | -15.49%
57 | CCO[C@@H]1CO[C@@]2(CCCN(C(=O)c3ccc(OC)c(F)c3)C2)C1 | -6.158%
58 | OCc1cc2ccccc2nc1NCC1CCN(CC(F)(F)F)C1 (configuration not stated) | -4.701%
59 | Cc1ccc(CN2CCC3(C2)C(=O)N(CC(N)=O)c2ccccc23)s1 (configuration not stated) | -16.39%
60 | CC(Cc1ccccc1F)NC(=O)CCc1nc(-c2nnc[nH]2)no1 (configuration not stated) | 5.01%
61 | O=c1n(Cc2cccc(C(F)(F)F)c2)nc2ncccn12 | 134.4%
62 | Cc1[nH]c2c(C)ccc(C)c2c1CC(=O)NCC(O)c1cccnc1 (configuration not stated) | 0.3243%

Reference: ChEMBL document CHEMBL3988442, “University of Dundee, Small-Polar-MMV Screening Library” (2021)
